# Source: PMC7862700, “An all-to-all approach to the identification of sequence-specific readers for epigenetic DNA modifications on cytosine”
# Legend:
# Test in all cases: DAPPL (digital affinity profiling via proximity ligation, sequencing); 10 mM Tris-HCl pH 7.5, 50 mM NaCl, 1 mM DTT, 4% glycerol, room temperature, 30 min; GST-TFs on glutathione beads, 16-mer random dsDNA library, 0.1% formaldehyde crosslink after washing; high values mean tight binding
# [1] = target: T1, FLI1 (Homo sapiens, UniProt Q01543 1-452); conditions: protein: recombinant; tags: N-terminal GST; dsDNA, one strand shown
# T1 sequence: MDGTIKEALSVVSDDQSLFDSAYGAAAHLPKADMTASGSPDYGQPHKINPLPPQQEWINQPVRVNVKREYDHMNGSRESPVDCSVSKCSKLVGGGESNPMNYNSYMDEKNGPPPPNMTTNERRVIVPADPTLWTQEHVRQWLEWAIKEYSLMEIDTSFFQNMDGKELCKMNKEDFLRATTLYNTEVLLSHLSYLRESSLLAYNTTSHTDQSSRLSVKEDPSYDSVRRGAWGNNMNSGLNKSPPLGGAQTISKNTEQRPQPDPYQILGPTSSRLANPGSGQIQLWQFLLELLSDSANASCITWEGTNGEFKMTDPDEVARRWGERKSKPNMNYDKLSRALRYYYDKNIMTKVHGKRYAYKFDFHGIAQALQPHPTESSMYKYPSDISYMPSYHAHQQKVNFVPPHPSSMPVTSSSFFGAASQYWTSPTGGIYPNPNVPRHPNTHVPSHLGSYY
# Method in brief: (§1)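 Human transcription factors were made in yeast as GST fusions, captured on glutathione beads and barcoded with DNA. With a tag-only sample included, the pool was incubated with 200 nmole of a random double-stranded 16-mer DNA library in Tris/NaCl/DTT/glycerol buffer at room temperature for 30 min, then crosslinked with 0.1% formaldehyde after washing, ligated by proximity, amplified and sequenced. For binding signal, each hexamer's read frequency for a factor is divided by its frequency for the tag-only sample.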
# [2] = target: T2, ELK1 (Homo sapiens, UniProt P19419 1-428); conditions: protein: recombinant; tags: N-terminal GST; dsDNA, one strand shown
# T2 sequence: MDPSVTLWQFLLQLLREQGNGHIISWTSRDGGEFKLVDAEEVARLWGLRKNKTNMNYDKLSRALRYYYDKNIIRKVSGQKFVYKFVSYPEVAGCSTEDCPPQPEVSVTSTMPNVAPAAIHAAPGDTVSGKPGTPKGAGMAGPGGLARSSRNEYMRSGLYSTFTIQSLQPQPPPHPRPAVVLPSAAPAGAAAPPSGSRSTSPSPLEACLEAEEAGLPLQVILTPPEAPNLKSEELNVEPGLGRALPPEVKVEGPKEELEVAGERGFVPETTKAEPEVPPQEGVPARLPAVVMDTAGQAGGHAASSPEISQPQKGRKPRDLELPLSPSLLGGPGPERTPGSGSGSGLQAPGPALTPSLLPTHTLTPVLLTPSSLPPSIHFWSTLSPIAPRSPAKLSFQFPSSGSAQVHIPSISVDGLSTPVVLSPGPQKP
# Method in brief: as §1
# [3] = target: T3, GABPA (Homo sapiens, UniProt Q06546 1-454); conditions: protein: recombinant; tags: N-terminal GST; dsDNA, one strand shown
# T3 sequence: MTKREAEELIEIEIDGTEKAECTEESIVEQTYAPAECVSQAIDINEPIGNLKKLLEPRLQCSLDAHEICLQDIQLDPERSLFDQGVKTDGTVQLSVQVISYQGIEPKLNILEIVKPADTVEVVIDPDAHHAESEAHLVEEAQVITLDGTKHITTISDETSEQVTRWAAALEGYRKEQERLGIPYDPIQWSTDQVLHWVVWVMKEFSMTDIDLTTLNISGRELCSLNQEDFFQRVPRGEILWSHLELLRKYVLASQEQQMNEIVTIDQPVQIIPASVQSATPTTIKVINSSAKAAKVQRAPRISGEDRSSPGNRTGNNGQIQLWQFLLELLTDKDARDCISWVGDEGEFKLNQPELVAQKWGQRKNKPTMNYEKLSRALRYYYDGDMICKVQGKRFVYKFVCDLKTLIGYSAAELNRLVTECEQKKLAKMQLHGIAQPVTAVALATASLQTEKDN
# Method in brief: as §1
# [4] = target: T4, ERG (Homo sapiens, UniProt P11308 1-479); conditions: protein: recombinant; tags: N-terminal GST; dsDNA, one strand shown
# T4 sequence: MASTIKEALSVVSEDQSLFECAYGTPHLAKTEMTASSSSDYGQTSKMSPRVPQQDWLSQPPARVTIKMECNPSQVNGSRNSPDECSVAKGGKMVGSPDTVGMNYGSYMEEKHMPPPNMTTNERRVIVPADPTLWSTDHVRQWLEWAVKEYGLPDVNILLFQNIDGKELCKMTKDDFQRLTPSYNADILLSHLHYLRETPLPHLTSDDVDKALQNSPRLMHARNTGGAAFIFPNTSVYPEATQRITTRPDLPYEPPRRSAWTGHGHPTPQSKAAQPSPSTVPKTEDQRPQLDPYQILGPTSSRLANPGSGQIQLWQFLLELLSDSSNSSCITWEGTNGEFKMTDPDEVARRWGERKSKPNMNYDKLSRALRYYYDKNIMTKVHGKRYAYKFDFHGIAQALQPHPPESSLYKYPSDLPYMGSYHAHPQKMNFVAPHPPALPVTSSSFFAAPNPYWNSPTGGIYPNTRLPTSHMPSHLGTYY
# Method in brief: as §1
# [5] = target: ELF1 (Homo sapiens, UniProt P32519 1-619); conditions: protein: recombinant; tags: N-terminal GST; dsDNA, one strand shown
# Method in brief: as §1
# [6] = target: T5, EHF (Homo sapiens, UniProt Q9NZC4 1-300); conditions: protein: recombinant; tags: N-terminal GST; dsDNA, one strand shown
# T5 sequence: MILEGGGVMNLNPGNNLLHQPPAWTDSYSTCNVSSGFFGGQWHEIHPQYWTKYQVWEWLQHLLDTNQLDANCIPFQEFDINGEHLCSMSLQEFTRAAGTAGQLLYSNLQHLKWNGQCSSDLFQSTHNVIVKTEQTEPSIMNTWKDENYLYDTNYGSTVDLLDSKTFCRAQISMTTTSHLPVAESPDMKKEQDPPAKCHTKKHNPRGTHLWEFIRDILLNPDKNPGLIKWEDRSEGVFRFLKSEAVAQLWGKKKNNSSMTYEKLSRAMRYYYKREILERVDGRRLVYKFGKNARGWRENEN
# Method in brief: as §1
# [7] = target: SPI1 (Homo sapiens, UniProt P17947 1-270); conditions: protein: recombinant; tags: N-terminal GST; dsDNA, one strand shown
# Method in brief: as §1
# [8] = target: SPIB (Homo sapiens, UniProt Q01892 1-262); conditions: protein: recombinant; tags: N-terminal GST; dsDNA, one strand shown
# Method in brief: as §1
# [9] = target: T6, ELK3 (Homo sapiens, UniProt P41970 1-407); conditions: protein: recombinant; tags: N-terminal GST; dsDNA, one strand shown
# T6 sequence: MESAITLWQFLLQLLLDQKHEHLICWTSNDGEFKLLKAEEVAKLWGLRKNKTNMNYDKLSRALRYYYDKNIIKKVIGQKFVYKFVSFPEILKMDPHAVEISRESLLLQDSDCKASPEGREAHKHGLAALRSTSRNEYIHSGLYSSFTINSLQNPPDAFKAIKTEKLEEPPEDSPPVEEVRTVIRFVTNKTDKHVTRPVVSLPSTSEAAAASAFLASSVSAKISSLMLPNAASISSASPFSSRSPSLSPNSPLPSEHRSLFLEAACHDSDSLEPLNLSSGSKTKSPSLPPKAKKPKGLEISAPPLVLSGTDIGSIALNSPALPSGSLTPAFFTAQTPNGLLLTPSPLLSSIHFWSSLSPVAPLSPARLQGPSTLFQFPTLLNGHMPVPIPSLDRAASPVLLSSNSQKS
# Method in brief: as §1
# [10] = target: T7, FEV (Homo sapiens, UniProt Q99581 1-238); conditions: protein: recombinant; tags: N-terminal GST; dsDNA, one strand shown
# T7 sequence: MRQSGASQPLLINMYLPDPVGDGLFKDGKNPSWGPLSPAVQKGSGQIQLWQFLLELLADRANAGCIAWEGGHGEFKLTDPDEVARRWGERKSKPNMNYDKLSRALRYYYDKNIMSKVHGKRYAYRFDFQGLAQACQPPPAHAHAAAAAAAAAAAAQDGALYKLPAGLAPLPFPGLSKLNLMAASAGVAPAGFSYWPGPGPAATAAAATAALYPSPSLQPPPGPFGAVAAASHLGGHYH
# Method in brief: as §1
# [11] = target: ETV5 (Homo sapiens, UniProt P41161 1-510); conditions: protein: recombinant; tags: N-terminal GST; dsDNA, one strand shown
# Method in brief: as §1
# [12] = target: HSF1 (Homo sapiens, UniProt Q00613 1-529); conditions: protein: recombinant; tags: N-terminal GST; chain copies: 3; dsDNA, one strand shown
# Method in brief: as §1
# [13] = target: T8, SPIC (Homo sapiens, UniProt Q8N5J4 1-248); conditions: protein: recombinant; tags: N-terminal GST; dsDNA, one strand shown
# T8 sequence: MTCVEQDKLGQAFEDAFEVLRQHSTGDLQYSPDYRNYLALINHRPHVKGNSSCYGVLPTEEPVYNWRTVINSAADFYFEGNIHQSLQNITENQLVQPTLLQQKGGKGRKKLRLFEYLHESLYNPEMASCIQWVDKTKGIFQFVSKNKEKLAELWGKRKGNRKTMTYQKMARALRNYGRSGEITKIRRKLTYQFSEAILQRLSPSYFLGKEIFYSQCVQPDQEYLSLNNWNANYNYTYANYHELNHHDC
# Method in brief: as §1
# [14] = target: ELF4 (Homo sapiens, UniProt Q99607 1-663); conditions: protein: recombinant; tags: N-terminal GST; dsDNA, one strand shown
# Method in brief: as §1
# [15] = target: T9, ELK4 (Homo sapiens, UniProt P28324-2 1-405); conditions: protein: recombinant; tags: N-terminal GST; dsDNA, one strand shown
# T9 sequence: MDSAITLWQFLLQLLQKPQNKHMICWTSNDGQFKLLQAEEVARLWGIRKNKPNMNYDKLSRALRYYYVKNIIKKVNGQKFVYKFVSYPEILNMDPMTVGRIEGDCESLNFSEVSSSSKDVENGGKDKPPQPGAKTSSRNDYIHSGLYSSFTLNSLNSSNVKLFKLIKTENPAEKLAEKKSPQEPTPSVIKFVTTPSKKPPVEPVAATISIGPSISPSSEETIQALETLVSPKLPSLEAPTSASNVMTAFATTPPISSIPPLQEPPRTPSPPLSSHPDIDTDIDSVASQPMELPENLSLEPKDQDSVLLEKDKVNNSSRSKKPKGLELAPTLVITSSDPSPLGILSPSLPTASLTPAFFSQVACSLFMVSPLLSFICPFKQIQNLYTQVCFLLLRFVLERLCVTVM
# Method in brief: as §1
# [16] = target: T10, ETV2 (Homo sapiens, UniProt O00321 1-342); conditions: protein: recombinant; tags: N-terminal GST; dsDNA, one strand shown
# T10 sequence: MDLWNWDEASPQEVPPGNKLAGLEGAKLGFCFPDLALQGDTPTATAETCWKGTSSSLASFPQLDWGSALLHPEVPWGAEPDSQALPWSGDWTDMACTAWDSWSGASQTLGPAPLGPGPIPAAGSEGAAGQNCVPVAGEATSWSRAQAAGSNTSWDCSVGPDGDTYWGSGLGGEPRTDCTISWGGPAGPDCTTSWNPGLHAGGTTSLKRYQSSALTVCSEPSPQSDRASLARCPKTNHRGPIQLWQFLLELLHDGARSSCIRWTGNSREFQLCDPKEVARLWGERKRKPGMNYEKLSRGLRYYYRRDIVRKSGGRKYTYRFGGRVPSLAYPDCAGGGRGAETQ
# Method in brief: as §1
# [17] = target: T11, ELF3 (Homo sapiens, UniProt P78545 1-371); conditions: protein: recombinant; tags: N-terminal GST; dsDNA, one strand shown
# T11 sequence: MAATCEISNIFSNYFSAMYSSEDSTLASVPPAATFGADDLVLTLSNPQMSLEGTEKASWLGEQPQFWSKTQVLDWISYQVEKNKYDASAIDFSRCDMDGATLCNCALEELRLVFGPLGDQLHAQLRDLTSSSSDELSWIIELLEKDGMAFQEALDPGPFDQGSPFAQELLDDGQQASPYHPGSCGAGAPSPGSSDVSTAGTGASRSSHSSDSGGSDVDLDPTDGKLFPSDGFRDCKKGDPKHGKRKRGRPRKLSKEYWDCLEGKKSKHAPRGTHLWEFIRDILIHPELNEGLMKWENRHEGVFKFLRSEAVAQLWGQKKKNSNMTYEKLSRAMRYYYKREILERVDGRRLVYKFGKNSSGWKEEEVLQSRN
# Method in brief: as §1
# [18] = target: CRX (Homo sapiens, UniProt O43186 1-299); conditions: protein: recombinant; tags: N-terminal GST; dsDNA, one strand shown
# Method in brief: as §1
# [19] = target: ETV1 (Homo sapiens, UniProt P50549 1-477); conditions: protein: recombinant; tags: N-terminal GST; dsDNA, one strand shown
# Method in brief: as §1
# ELF1, sequence (P32519 whole entry): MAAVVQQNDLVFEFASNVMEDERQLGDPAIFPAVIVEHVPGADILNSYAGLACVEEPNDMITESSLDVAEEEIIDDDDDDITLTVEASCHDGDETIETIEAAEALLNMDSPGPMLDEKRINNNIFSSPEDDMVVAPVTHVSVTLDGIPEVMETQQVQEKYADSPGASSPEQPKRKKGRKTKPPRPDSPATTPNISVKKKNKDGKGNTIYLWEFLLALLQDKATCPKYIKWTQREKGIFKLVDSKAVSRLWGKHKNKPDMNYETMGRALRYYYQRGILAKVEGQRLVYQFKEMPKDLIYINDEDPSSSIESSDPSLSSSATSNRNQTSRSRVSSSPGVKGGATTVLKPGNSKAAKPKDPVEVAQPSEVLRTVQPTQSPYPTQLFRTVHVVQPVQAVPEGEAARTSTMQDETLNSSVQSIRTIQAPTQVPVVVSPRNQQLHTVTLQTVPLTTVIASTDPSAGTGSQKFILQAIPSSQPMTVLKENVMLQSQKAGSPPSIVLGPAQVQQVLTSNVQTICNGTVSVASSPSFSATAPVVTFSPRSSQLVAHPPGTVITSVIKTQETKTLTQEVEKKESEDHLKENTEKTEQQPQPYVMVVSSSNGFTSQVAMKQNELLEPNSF
# ELF4, sequence (Q99607 whole entry): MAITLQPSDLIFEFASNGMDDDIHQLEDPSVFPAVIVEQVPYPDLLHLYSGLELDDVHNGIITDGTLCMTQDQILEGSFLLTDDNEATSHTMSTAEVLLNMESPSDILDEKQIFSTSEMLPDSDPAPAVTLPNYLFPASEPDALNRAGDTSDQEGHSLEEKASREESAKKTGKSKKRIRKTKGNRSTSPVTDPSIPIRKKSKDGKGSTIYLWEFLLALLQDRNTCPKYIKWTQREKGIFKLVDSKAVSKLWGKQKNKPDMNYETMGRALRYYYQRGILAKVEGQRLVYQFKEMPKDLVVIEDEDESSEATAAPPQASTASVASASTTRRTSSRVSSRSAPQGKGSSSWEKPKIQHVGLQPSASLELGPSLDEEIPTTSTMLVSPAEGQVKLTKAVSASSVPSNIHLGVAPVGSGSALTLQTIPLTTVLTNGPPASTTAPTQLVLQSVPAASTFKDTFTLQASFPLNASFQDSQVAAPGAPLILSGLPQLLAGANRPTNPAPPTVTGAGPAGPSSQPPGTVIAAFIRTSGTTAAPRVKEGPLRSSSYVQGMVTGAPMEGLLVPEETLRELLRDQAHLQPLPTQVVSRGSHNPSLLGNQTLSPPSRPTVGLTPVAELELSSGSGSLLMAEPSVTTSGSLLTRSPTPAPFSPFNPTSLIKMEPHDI
# HSF1, sequence (Q00613 whole entry): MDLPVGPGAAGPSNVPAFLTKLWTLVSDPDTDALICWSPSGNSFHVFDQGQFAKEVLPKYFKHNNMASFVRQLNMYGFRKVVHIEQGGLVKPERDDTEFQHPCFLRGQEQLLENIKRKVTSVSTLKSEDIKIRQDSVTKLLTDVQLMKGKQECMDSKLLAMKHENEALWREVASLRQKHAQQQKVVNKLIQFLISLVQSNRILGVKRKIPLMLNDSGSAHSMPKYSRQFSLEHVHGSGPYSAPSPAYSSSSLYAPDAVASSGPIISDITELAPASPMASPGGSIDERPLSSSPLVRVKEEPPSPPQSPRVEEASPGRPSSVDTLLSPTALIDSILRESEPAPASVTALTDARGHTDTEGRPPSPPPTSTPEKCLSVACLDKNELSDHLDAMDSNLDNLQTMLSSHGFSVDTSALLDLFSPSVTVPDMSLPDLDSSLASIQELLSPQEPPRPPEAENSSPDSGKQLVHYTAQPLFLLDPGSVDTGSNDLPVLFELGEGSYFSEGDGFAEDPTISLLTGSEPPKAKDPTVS
# ETV5, sequence (P41161 whole entry): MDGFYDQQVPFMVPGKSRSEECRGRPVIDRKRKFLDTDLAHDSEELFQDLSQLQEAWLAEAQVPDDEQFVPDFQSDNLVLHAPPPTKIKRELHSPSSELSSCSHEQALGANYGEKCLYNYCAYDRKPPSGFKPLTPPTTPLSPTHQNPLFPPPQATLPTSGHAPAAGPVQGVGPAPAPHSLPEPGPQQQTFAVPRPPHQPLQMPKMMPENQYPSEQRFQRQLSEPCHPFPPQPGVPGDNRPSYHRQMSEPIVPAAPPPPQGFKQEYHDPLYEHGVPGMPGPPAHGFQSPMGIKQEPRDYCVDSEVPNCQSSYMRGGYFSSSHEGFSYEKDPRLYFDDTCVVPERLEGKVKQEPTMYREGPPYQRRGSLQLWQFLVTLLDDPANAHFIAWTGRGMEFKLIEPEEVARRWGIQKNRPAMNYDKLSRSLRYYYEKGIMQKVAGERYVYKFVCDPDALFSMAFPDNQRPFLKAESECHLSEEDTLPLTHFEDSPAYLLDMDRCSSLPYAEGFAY
# CRX, sequence (O43186 whole entry): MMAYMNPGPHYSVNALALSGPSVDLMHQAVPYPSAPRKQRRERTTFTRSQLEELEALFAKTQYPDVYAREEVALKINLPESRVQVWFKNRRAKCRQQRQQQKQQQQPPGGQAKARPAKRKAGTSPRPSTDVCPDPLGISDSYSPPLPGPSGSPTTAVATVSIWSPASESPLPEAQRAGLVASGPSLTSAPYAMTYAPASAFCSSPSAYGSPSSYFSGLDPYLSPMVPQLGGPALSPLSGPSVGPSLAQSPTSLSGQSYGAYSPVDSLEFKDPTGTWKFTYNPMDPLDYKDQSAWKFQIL
# SPIB, sequence (Q01892 whole entry): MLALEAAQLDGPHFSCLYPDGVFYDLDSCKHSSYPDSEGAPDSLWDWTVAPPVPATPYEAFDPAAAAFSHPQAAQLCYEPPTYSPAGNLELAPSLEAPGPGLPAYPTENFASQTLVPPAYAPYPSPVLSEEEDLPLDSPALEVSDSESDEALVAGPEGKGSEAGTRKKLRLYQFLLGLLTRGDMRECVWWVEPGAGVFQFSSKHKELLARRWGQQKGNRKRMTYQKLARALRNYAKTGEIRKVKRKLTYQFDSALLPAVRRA
# ETV1, sequence (P50549 whole entry): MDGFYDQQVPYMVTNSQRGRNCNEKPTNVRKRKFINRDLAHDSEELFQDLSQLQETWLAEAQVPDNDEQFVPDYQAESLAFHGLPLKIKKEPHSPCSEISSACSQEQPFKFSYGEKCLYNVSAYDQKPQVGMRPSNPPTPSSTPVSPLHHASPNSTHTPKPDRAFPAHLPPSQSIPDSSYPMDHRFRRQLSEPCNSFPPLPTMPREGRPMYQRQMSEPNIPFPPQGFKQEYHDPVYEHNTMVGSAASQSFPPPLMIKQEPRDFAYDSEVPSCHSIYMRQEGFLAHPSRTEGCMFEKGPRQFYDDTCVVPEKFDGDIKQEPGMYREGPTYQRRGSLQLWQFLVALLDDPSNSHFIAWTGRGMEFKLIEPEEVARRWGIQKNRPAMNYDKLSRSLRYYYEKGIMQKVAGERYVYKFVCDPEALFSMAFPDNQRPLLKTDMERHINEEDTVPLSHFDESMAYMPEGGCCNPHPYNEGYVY
sequence,measurement,setting,value
AATATA,binding signal,[1],"1.28 fold enrichment (6-mer frequency, TF over GST control)"
same,binding signal,[2],"1.38 fold enrichment (6-mer frequency, TF over GST control)"
same,binding signal,[3],"1.35 fold enrichment (6-mer frequency, TF over GST control)"
same,binding signal,[4],"1.33 fold enrichment (6-mer frequency, TF over GST control)"
same,binding signal,[5],"1.37 fold enrichment (6-mer frequency, TF over GST control)"
same,binding signal,[6],"1.42 fold enrichment (6-mer frequency, TF over GST control)"
same,binding signal,[7],"1.37 fold enrichment (6-mer frequency, TF over GST control)"
same,binding signal,[8],"1.28 fold enrichment (6-mer frequency, TF over GST control)"
same,binding signal,[9],"1.43 fold enrichment (6-mer frequency, TF over GST control)"
same,binding signal,[10],"1.3 fold enrichment (6-mer frequency, TF over GST control)"
same,binding signal,[11],"1.33 fold enrichment (6-mer frequency, TF over GST control)"
same,binding signal,[12],"1.38 fold enrichment (6-mer frequency, TF over GST control)"
same,binding signal,[13],"1.29 fold enrichment (6-mer frequency, TF over GST control)"
same,binding signal,[14],"1.3 fold enrichment (6-mer frequency, TF over GST control)"
same,binding signal,[15],"1.39 fold enrichment (6-mer frequency, TF over GST control)"
same,binding signal,[16],"1.35 fold enrichment (6-mer frequency, TF over GST control)"
same,binding signal,[17],"1.5 fold enrichment (6-mer frequency, TF over GST control)"
same,binding signal,[18],"1.62 fold enrichment (6-mer frequency, TF over GST control)"
same,binding signal,[19],"1.39 fold enrichment (6-mer frequency, TF over GST control)"
